Assay results taken from PubChem BioAssay AID1159580 (chemical genetic matrix, 2015).
About 2,000 (36%) of roughly 5,500 compounds were called active. Roughly 18% stayed inconclusive and do not appear here. Cut-off read from the data, not from the text of the source: active = normalized growth mostly below about 0.91 (no sharp cut-off); inconclusive = no clear call, values can overlap the other calls; inactive = mostly above about 0.92. Some of the results follow.

Assay: chemical genetic growth profiling, strain panel (AID 1159580);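 note: tested at 20 µM; growth read once vehicle control cultures reached saturation at 30 °C; 1 = growth at the plate median or of vehicle wells; lower values mean less growth of the strain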
Conditions: growth OD

Measured: normalized growth

C[C@@H]1CC[C@H]2[C@@H](C)C(O)O[C@@H]3O[C@@]4(C)CC[C@@H]1[C@]32OO4 (some centres not stated)
inactive: S. cerevisiae deletion strains, locus YMR307W, strain GAS1, hits give low values 0.661 | S. cerevisiae deletion strains, locus YOL012C, strain htz1 0.255
active: S. cerevisiae deletion strains, locus YJR075W, strain HOC1, hits give low values 0.166 | S. cerevisiae deletion strains, locus YKL009W, strain mrt4, hits give low values 0.649 | S. cerevisiae deletion strains, locus YKL068W, hits give low values 0.775 | S. cerevisiae deletion strains, locus YKL085W, strain MDH1 (second series), hits give low values 0.363 | S. cerevisiae deletion strains, locus YKL085W, strain MDH1, hits give low values 0.363 | S. cerevisiae deletion strains, locus YKL160W, strain elf1, hits give low values 0.336 | S. cerevisiae deletion strains, locus YKL190W, strain CNB1, hits give low values 0.231 | S. cerevisiae deletion strains, locus YKR001C, strain vps1, hits give low values 0.587 | S. cerevisiae deletion strains, locus YKR026C, strain gcn3, hits give low values 0.407 | S. cerevisiae deletion strains, locus YKR091W, strain srl3, hits give low values 0.329 | S. cerevisiae deletion strains, locus YLL001W, strain dnm1, hits give low values 0.233 | S. cerevisiae deletion strains, locus YLL026W, hits give low values 0.243 | S. cerevisiae deletion strains, locus YLL041C, strain sdh2, hits give low values 0.3 | S. cerevisiae deletion strains, locus YLR027C, strain aat2, hits give low values 0.261 | S. cerevisiae deletion strains, locus YLR039C, strain RIC1, hits give low values 0.33 | S. cerevisiae deletion strains, locus YLR058C, strain SHM2, hits give low values 0.403 | S. cerevisiae deletion strains, locus YLR102C, strain apc9, hits give low values 0.419 | S. cerevisiae deletion strains, locus YLR113W, strain HOG1, hits give low values 0.323 | S. cerevisiae deletion strains, locus YLR221C, strain rsa3, hits give low values 0.204 | S. cerevisiae deletion strains, locus YLR258W, strain gsy2, hits give low values 0.279 | S. cerevisiae deletion strains, locus YLR262C, strain YPT6 (second series), hits give low values 0.322 | S. cerevisiae deletion strains, locus YLR262C, strain YPT6, hits give low values 0.486 | S. cerevisiae deletion strains, locus YLR268W, strain sec22, hits give low values 0.248 | S. cerevisiae deletion strains, locus YLR320W, strain mms22, hits give low values 0.236 | S. cerevisiae deletion strains, locus YLR330W, strain CHS5, hits give low values 0.307 | S. cerevisiae deletion strains, locus YLR342W, strain FKS1 (second series), hits give low values 0.483 | S. cerevisiae deletion strains, locus YLR342W, strain FKS1, hits give low values 0.563 | S. cerevisiae deletion strains, locus YLR357W, strain rsc2, hits give low values 0.358 | S. cerevisiae deletion strains, locus YLR370C, strain arc18, hits give low values 0.384 | S. cerevisiae deletion strains, locus YLR371W, strain rom2, hits give low values 0.528 | S. cerevisiae deletion strains, locus YLR384C, strain iki3, hits give low values 0.771 | S. cerevisiae deletion strains, locus YLR418C, strain cdc73, hits give low values 0.254 | S. cerevisiae deletion strains, locus YML016C, strain PPZ1, hits give low values 0.214 | S. cerevisiae deletion strains, locus YML032C, strain rad52, hits give low values 0.367 | S. cerevisiae deletion strains, locus YML120C, strain ndi1, hits give low values 0.29 | S. cerevisiae deletion strains, locus YML124C, strain tub3, hits give low values 0.421 | S. cerevisiae deletion strains, locus YMR058W, strain fet3, hits give low values 0.361 | S. cerevisiae deletion strains, locus YMR078C, strain ctf18, hits give low values 0.401 | S. cerevisiae deletion strains, locus YMR125W, strain sto1, hits give low values 0.462 | S. cerevisiae deletion strains, locus YMR129W, hits give low values 0.266 | S. cerevisiae deletion strains, locus YMR205C, strain PFK2, hits give low values 0.366 | S. cerevisiae deletion strains, locus YMR223W, strain ubp8, hits give low values 0.31 | S. cerevisiae deletion strains, locus YMR231W, strain pep5, hits give low values 0.84 | S. cerevisiae deletion strains, locus YMR263W, strain SAP30, hits give low values 0.47 | S. cerevisiae deletion strains, locus YNL067W, strain RPL9B, hits give low values 0.288 | S. cerevisiae deletion strains, locus YNL071W, strain lat1, hits give low values 0.167 | S. cerevisiae deletion strains, locus YNL128W, strain TEP1, hits give low values 0.167 | S. cerevisiae deletion strains, locus YNL153C, strain GIM3, hits give low values 0.285 | S. cerevisiae deletion strains, locus YNL183C, strain NPR1, hits give low values 0.266 | S. cerevisiae deletion strains, locus YNL209W, strain ssb2, hits give low values 0.195 | S. cerevisiae deletion strains, locus YNL233W, strain BNI4, hits give low values 0.292 | S. cerevisiae deletion strains, locus YNL248C, strain rpa49, hits give low values 0.384 | S. cerevisiae deletion strains, locus YNL250W, strain rad50, hits give low values 0.508 | S. cerevisiae deletion strains, locus YNL271C, strain bni1, hits give low values 0.505 | S. cerevisiae deletion strains, locus YNL298W, strain CLA4, hits give low values 0.298 | S. cerevisiae deletion strains, locus YNL307C, strain MCK1, hits give low values 0.125 | S. cerevisiae deletion strains, locus YNL322C, strain KRE1 (second series), hits give low values 0.493 | S. cerevisiae deletion strains, locus YNL322C, strain KRE1, hits give low values 0.349 | S. cerevisiae deletion strains, locus YNR049C, strain mso1, hits give low values 0.412 | S. cerevisiae deletion strains, locus YNR052C, strain pop2, hits give low values 0.788 | S. cerevisiae deletion strains, locus YOL006C, strain TOP1, hits give low values 0.16 | S. cerevisiae deletion strains, locus YOL147C, strain pex11, hits give low values 0.256 | S. cerevisiae deletion strains, locus YOR001W, strain rrp6, hits give low values 0.287 | S. cerevisiae deletion strains, locus YOR061W, strain CKA2, hits give low values 0.475 | S. cerevisiae deletion strains, locus YOR069W, strain VPS5, hits give low values 0.564 | S. cerevisiae deletion strains, locus YOR070C, strain gyp1, hits give low values 0.277 | S. cerevisiae deletion strains, locus YOR080W, strain dia2, hits give low values 0.431 | S. cerevisiae deletion strains, locus YOR083W, strain WHI5, hits give low values 0.3 | S. cerevisiae deletion strains, locus YOR106W, strain vam3, hits give low values 0.288 | S. cerevisiae deletion strains, locus YOR136W, strain idh2, hits give low values 0.321 | S. cerevisiae deletion strains, locus YOR144C, strain elg1, hits give low values 0.449 | S. cerevisiae deletion strains, locus YOR184W, strain ser1, hits give low values 0.131 | S. cerevisiae deletion strains, locus YOR231W, strain MKK1, hits give low values 0.37 | S. cerevisiae deletion strains, locus YOR265W, strain rbl2, hits give low values 0.327 | S. cerevisiae deletion strains, locus YOR270C, strain vph1, hits give low values 0.187 | S. cerevisiae deletion strains, locus YOR290C, strain snf2, hits give low values 0.302 | S. cerevisiae deletion strains, locus YOR316C, strain cot1, hits give low values 0.433 | S. cerevisiae deletion strains, locus YPL051W, strain arl3, hits give low values 0.374 | S. cerevisiae deletion strains, locus YPL055C, strain LGE1, hits give low values 0.331 | S. cerevisiae deletion strains, locus YPL078C, strain atp4, hits give low values 0.248 | S. cerevisiae deletion strains, locus YPL106C, strain sse1, hits give low values 0.263 | S. cerevisiae deletion strains, locus YPL240C, strain hsp82, hits give low values 0.313 | S. cerevisiae deletion strains, locus YPL241C, strain CIN2, hits give low values 0.323 | S. cerevisiae deletion strains, locus YPL256C, strain CLN2, hits give low values 0.419 | S. cerevisiae deletion strains, locus YPR119W, strain clb2, hits give low values 0.424 | S. cerevisiae deletion strains, locus YPR141C, strain kar3, hits give low values 0.494 | S. cerevisiae deletion strains, locus YPR163C, strain tif3, hits give low values 0.314 | S. cerevisiae deletion strains, locus YPR167C, strain met16, hits give low values 0.386 | S. cerevisiae deletion strains, strain wtn01, hits give low values 0.249 | S. cerevisiae strains, strain wild type, hits give low values 0.27
